The nature of experiment [1]: reduced mouse 2C T cell binding to pMHC/ICAM-1 vesicles – MLPCN validation set, flow cytometry, LFA-1/ICAM-1 modulator project, pilot screen (AID 2523;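 active = response below a set limit, under 55% cells CD8-positive and vesicle-bound, and CD8 cells' 90th-percentile brightness under 279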;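 as to vesicle binding response: mean PE anti-B7-1 fluorescence of CD8+ cells relative to row control; 100% = QL9-loaded vesicles with DMSO vehicle in the same plate row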). The conditions noted are these: 2C mouse CD8+ T cells, at 7 µM, stronger effect = lower value; double positive events: measured here: CD8+/vesicle+ event percentage.
For experiment [2], the target named is Integrin beta-1 (Homo sapiens) + Integrin alpha-4 (Homo sapiens) (UniProt P13612+P05556). Nature of the experiment: alpha4beta1 integrin LIBS antibody binding reduction – U937 cells, HUTS-21 mAb, flow cytometry, validation set, VLA-4 allosteric modulator project, pilot screen (AID 2674;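 active = inhibition above 50%, about 3 SD of the validation set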;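 also: antibody binding induced by the VLA-4 ligand LDV present at three times its Kd; 0% = LDV ligand with antibody and no compound and 100% = antibody without LDV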). The following applies: HUTS-21 LIBS mAb binding, at 6.7 µM, stronger effect = higher value.

A short description of experiment [3]: calorie-restriction mimetic ROS inhibitors, yeast – validation compound set, pilot screen (AID 2706;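 active = superoxide response below 65% of plate, a cut near 3 SD across the whole screen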;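 also: yeast exposed to compound for one week at 30 degrees C before staining; 100% = mean of all compound wells on the same plate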). The following applies: S. cerevisiae aging, superoxide DHE fluorescence; at 10 µM; stronger effect = lower value.
Experiment [4] concerns the target Beta-adrenergic receptor kinase 1 (Homo sapiens) (UniProt P25098). Description: GRK2 binders displacing RNA aptamer, biochemical, validation, human GRK2, bead flow cytometry (AID 488806;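 active = aptamer binding inhibition above 30%, about 3 SD of noise from non-fluorescent compounds; inactive = inhibition at or below 30%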). The conditions noted are these: bead-bound GRK2, FAM-aptamer displacement, at 10 µM, stronger effect = higher value.
For experiment [5], the target named is AP-2 complex subunit beta (Homo sapiens) (UniProt P63010). Nature of the experiment: beta-arrestin/AP2 interaction blockers – biochemical, validation set, GST-AP2 beads, flow cytometry, pilot screen (AID 504541;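 active = inhibition above 54%, about 3 SD of non-fluorescent compounds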;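 also: AP2 carries R879A mutation and is captured from E. coli lysate; bead-bound FITC arrestin peptide fluorescence measuring arrestin peptide binding to AP2; 0% = DMSO wells and 100% = excess unlabeled arrestin peptide control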). The following applies: FITC arrestin peptide, at 10 µM, stronger effect = higher value.
The nature of experiment [6]: cytosolic pH regulators acting via V-ATPase – S. cerevisiae, pHLuorin, HTS validation (AID 504600; in the data active = response above about 15%;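 also: plate controls were DMSO for no effect and reference compound for full effect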). The following applies: V-ATPase proton transport, at 10 µM, stronger effect = higher value.
For experiment [7], the system named is anti-desmoglein-3 scFv antibody binding to human DSG3. Description: blockers of pathogenic pemphigus antibody–desmoglein-3 binding – biochemical, validation compound set, bead-based, flow cytometry, pilot screen (AID 588368;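 active = binding below the plate cutoff, the plate median minus 3 SD, with a reading above zero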;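 also: signal is the median channel fluorescence of bead-bound GFP antibody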). The conditions noted are these: Protein G beads, DSG3-Fc, scFv-GFP binding, at 10 µM, stronger effect = lower value.
The subject of experiment [8] is Botulinum neurotoxin type F light chain protease (Clostridium botulinum). Nature of the experiment: Clostridium botulinum type F light chain protease inhibitors, microsphere substrate cleavage, validation (AID 588459). The following applies: multiplex microsphere protease substrate cleavage assay, flow cytometry; at 10 µM; stronger effect = higher value.
Experiment [9] addresses Botulinum neurotoxin type A (Clostridium botulinum) (UniProt P0DPI0). Nature of the experiment: BoNT/A light chain protease inhibitors, biochemical, multiplex microsphere flow cytometry, validation set (AID 588460). The conditions noted are these: at 10 µM, stronger effect = higher value.
Experiment [10] deals with Lethal factor (Bacillus anthracis) (UniProt P15917). Description: Bacillus anthracis lethal factor inhibition, microsphere flow cytometry protease assay, validation at 10 µM (AID 588461). The conditions noted are these: multiplex microsphere protease cleavage assay, stronger effect = higher value.
Experiment [11] in a line: Nile Red efflux blockade in pump-expressing yeast – validation compound set, multiplex, phenotypic, pilot screen (AID 588506;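 active = efflux inhibition above 0.42, the validation set average plus 4 SD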;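 also: Nile Red retained in cells so higher fluorescence means more efflux inhibition; 0 = negative control wells and 1 = enniatin B 25 µM full block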). The conditions noted are these: S. cerevisiae pump-expressing triplex, Nile Red efflux flow cytometry; at 10 µM; stronger effect = higher value.
For experiment [12], the target named is ATP-binding cassette sub-family B member 6 (Homo sapiens) (UniProt Q9NP58). Nature of the experiment: blockers of ABCB6-driven porphyrin uptake – K562-ABCB6 cells, flow cytometry, validation set, pilot screen (AID 588550;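 active = inhibition above the screen-wide mean plus 3 SD, about 51%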;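 also: 0% = DMSO wells and 100% = benzethonium chloride 70 µM positive control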). The following applies: K562-ABCB6 porphyrin accumulation, 1 h, at 10 µM, stronger effect = higher value.
A short description of experiment [13]: AML differentiation inducers, ER-HoxA9 marrow cells – cell-based, GFP/MAC1 double positive, flow cytometry, validation set, primary screen (AID 588685;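 active = differentiation response of at least 50%, scaled between solvent and reference control, from cells with both markers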;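 also: compound exposure lasts four days before antibody staining and flow analysis; 0% = DMSO wells and 100% = 5 µM fulvestrant positive control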). The conditions noted are these: stronger effect = higher value.
Experiment [14] deals with Beta-2 adrenergic receptor (Homo sapiens) (UniProt P07550). Nature of the experiment: agonist-induced loss of surface beta2AR – cell-based, FAP fluorogen, flow cytometry, validation set, pilot screen (AID 504459;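 active = percent response above 42, roughly 3 SD of non-fluorescent test compounds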;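 also: agonist-driven loss of surface beta2AR via internalization measured by FAP dye flow cytometry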). The following applies: Am2.2-beta2AR cells, at 10 µM, stronger effect = higher value.
The nature of experiment [15]: hit retest on RPL19A-GFP reporter strain – cell-based, S. cerevisiae, flow cytometry, cherry picks, mother/daughter gates, confirmation (AID 2270;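 active = GFP response below 50% of the DMSO control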). The following applies: 3 h, at 10 µM, stronger effect = lower value, 100 = same GFP as DMSO wells.
Experiment [16] in a line: yeast TOR pathway reporter LAP4-GFP change – cell-based, cherry picks, flow cytometry, mother/daughter gates, confirmation (AID 2271;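 active = GFP response above 150% of the DMSO control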;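 also: ratio of sample to DMSO plate mean so 100% equals DMSO level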). The conditions noted are these: S. cerevisiae LAP4-GFP strain, 3 h, at 10 µM, stronger effect = higher value.
Experiment [17] in a line: TOR pathway reporter MEP2-GFP, retest of hits – S. cerevisiae, flow cytometry GFP, cherry picks, confirmation (AID 2272;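 active = GFP response above 150% of the DMSO control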;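 also: ratio of well signal to plate DMSO mean so 100% equals DMSO level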). The following applies: S. cerevisiae MEP2-GFP strain, 3 h, at 10 µM, stronger effect = higher value.
A short description of experiment [18]: yeast AGP1-GFP fluorescence change, single-dose – cell-based, flow cytometry, S. cerevisiae, cherry picks, confirmation (AID 2273;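 active = GFP response above 150% of the DMSO level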;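 also: median GFP channel fluorescence over the whole cell population gate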). The conditions noted are these: S. cerevisiae AGP1-GFP strain, 3 h, at 10 µM.
Experiment [19] in a line: TOR pathway CIT2 reporter hit retest – S. cerevisiae, GFP fusion, cherry picks, mother/daughter gates, confirmation (AID 2274;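 active = GFP response above 150% of the DMSO level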). The conditions noted are these: S. cerevisiae CIT2-GFP strain, flow cytometry, 3 h, at 10 µM, stronger effect = higher value.
The mark [20] stands for this setting: measured here: daughter cell gate.
The mark [21] stands for this setting: measured here: mother cell gate.
Where [22] appears, read: measured here: daughter cell gate response.
Where [23] appears, read: measured here: mother cell gate response.

The values that follow come from PubChem BioAssay.

Active and inactive are the calls of the source. Unless noted, no rule for the calls is given here.

AP-2 complex subunit beta (Homo sapiens), sequence (P63010 whole entry, looked up, one chain of several): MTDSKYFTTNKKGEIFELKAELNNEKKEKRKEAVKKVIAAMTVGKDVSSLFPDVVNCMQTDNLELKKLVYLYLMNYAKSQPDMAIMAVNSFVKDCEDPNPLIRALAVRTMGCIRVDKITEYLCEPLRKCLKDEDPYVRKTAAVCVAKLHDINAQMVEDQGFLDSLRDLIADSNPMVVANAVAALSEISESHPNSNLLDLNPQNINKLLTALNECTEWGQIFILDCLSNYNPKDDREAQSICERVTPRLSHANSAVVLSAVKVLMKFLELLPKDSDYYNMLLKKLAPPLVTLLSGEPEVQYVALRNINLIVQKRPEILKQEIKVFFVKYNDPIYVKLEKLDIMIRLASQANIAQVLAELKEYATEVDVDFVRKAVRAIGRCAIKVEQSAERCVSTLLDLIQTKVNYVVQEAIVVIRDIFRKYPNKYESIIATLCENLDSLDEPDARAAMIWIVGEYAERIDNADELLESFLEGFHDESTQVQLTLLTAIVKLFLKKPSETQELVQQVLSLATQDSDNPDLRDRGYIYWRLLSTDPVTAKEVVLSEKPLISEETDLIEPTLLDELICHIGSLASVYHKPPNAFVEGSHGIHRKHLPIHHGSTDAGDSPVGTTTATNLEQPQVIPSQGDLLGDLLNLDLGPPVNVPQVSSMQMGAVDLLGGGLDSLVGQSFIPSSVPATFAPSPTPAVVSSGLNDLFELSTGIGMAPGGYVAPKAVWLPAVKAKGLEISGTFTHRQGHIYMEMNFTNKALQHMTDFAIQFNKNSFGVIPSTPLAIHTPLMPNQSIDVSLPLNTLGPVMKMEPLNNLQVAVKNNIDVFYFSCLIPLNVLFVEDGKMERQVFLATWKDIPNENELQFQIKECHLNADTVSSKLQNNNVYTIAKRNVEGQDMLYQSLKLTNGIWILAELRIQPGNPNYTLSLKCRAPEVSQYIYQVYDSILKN
Integrin beta-1 (Homo sapiens) + Integrin alpha-4 (Homo sapiens), sequence (P05556 whole entry, looked up): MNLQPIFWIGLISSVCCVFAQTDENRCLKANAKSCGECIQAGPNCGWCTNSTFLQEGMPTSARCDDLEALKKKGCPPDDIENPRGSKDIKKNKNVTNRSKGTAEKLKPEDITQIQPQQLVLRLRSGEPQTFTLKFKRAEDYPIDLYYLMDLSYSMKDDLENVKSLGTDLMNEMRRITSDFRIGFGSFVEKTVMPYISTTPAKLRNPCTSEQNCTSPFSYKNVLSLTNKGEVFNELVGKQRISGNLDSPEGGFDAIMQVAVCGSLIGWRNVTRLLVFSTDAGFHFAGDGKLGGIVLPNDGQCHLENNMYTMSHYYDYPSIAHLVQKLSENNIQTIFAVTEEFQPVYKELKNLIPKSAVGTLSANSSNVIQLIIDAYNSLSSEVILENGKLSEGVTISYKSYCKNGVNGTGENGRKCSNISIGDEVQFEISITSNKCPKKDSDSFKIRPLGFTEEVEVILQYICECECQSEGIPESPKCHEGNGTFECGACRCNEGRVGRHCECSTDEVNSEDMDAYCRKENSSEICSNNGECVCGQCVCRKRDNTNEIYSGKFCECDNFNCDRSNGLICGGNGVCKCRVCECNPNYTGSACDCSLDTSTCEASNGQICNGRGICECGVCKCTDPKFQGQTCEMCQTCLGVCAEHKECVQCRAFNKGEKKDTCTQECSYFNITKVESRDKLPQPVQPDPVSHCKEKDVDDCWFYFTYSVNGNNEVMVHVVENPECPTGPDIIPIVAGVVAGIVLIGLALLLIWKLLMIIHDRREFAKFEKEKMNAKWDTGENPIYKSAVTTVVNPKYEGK
Integrin beta-1 (Homo sapiens) + Integrin alpha-4 (Homo sapiens), sequence (P13612 whole entry, looked up): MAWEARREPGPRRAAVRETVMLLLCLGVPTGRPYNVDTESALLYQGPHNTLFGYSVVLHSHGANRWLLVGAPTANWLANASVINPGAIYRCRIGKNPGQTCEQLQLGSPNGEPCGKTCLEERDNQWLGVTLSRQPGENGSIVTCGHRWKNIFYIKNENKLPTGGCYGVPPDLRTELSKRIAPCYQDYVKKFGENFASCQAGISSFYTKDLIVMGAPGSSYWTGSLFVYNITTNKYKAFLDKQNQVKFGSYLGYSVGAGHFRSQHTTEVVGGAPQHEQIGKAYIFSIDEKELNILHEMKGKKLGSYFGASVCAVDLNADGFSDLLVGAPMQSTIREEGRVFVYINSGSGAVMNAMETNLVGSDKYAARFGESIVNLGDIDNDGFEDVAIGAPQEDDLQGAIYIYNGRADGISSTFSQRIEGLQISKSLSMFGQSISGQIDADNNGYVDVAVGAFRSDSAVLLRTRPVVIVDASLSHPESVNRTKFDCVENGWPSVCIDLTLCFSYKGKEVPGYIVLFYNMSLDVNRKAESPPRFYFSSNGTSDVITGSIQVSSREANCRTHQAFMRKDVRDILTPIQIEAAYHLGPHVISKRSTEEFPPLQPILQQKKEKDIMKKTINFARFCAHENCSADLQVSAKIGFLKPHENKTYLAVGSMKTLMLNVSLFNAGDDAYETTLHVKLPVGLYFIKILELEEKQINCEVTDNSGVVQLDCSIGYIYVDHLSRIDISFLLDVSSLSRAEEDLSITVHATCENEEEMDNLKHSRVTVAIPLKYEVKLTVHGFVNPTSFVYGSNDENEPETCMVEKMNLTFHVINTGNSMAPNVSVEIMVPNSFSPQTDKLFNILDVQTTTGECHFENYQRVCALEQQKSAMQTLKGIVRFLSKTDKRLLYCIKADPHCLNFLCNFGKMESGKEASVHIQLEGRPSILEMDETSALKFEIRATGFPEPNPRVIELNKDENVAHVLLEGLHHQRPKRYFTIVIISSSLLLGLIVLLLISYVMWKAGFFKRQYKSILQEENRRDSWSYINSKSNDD
Botulinum neurotoxin type A (Clostridium botulinum), sequence (P0DPI0 whole entry, looked up): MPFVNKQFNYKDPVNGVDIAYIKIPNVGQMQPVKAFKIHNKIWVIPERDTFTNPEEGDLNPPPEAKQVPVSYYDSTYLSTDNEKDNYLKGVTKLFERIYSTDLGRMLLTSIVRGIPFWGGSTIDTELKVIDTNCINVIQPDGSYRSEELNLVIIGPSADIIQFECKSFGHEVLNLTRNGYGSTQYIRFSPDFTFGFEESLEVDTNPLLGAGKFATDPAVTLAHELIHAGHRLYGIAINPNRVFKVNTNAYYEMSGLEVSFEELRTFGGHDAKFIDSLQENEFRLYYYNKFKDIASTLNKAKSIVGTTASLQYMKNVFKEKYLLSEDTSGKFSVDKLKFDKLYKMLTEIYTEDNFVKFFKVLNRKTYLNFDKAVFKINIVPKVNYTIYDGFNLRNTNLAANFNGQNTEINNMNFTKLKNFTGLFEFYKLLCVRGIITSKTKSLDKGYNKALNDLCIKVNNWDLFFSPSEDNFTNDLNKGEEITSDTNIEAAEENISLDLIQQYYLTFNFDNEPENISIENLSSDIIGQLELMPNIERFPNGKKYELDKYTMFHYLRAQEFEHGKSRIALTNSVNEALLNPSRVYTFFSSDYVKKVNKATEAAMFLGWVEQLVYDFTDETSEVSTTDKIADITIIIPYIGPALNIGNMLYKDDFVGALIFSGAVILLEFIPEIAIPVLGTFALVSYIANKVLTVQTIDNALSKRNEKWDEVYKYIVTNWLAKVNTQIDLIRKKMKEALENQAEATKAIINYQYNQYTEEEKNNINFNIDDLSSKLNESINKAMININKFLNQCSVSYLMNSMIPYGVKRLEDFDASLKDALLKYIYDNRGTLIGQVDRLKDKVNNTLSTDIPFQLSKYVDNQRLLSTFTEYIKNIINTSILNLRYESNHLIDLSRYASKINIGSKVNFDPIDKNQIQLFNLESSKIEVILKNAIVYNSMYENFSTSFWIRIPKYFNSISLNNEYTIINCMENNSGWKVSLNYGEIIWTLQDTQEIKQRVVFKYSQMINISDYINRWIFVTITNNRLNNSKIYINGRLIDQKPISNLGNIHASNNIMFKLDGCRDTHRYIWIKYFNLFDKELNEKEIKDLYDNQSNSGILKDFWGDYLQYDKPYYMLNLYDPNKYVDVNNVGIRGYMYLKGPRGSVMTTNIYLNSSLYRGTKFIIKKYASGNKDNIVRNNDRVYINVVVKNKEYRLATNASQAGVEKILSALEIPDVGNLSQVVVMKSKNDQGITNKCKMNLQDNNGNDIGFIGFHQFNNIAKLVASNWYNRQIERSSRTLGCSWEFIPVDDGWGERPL
Lethal factor (Bacillus anthracis), sequence (P15917 whole entry, looked up): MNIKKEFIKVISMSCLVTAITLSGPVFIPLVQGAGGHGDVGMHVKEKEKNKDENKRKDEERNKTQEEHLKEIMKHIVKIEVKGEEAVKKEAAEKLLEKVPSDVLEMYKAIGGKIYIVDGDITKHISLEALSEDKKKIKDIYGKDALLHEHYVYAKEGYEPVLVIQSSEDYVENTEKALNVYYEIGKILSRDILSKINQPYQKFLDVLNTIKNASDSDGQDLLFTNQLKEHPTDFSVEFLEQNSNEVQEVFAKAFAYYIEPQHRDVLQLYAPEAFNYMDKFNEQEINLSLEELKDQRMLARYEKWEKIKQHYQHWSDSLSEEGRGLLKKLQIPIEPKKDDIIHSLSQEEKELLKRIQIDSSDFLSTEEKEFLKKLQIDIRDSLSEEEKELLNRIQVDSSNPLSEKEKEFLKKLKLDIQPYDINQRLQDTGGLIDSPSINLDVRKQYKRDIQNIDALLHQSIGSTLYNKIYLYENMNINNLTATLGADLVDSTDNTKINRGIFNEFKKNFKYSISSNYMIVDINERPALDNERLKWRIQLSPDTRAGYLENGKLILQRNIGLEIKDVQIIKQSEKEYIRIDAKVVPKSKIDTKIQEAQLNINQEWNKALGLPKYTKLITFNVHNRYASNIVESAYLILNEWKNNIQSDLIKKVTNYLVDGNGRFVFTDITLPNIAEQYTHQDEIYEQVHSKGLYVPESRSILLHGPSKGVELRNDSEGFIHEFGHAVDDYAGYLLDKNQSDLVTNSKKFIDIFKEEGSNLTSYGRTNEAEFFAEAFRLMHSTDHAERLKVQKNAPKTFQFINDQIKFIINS

In experiment [1], `CC(CCc1ccccc1)NC(C)C(O)c1ccc(O)cc1` (stereo not given) gave a double positive events of 49%. Moreover, in experiment [1], the vesicle binding response is 166% (inactive). Further, the inhibition in [2] is -20.8% (inactive); in experiment [5] it was 2.09% (inactive); in experiment [8], -3.5% (inactive); in [9], -0.8% (inactive); in experiment [10] it was -0.5% (inactive); in experiment [12] it was 10% (inactive). Besides, the superoxide response (% of plate) in [3] is 111% (inactive). Besides, the aptamer binding inhibition in [4] was 1% (inactive). Moreover, the response in experiment [6] is 5.84% (inactive). In addition, the binding (% of control) in experiment [7] is 95.4% (inactive). Moreover, the efflux inhibition (fraction of control) in [11] is -0.28 (inactive). Further, in [13], the differentiation response was -16.4% (inactive).
On to `C[C@]12CCC(=O)C=C1CC[C@@H]1[C@@H]2C(=O)C[C@]2(C)C(=O)CC[C@@H]12`, for which, in experiment [1], the double positive events was 61%. Further, the vesicle binding response in [1] is 259% (inactive). For the same molecule, the inhibition in experiment [2] is 6.55% (inactive); in [5], 0.49% (inactive); in experiment [8], -1.7% (inactive); in experiment [9] it was 1% (inactive); in experiment [10] it was -4.7% (inactive); in experiment [12] it was -30% (inactive). The superoxide response (% of plate) in experiment [3] was 76.3% (inactive). Besides, the aptamer binding inhibition in [4] was 3% (inactive). Further, the response in experiment [14] is -22.9% (inactive); in experiment [6], -0.42% (inactive). Also, the binding (% of control) in [7] was 99.9% (inactive). Besides, the efflux inhibition (fraction of control) in experiment [11] is 0.12 (inactive). In addition, the differentiation response in [13] is 5.85% (inactive).
As for `C[C@]12CCC(=O)C(O)=C1CC[C@@H]1[C@@H]2CC[C@]2(C)C(=O)CC[C@@H]12`, the GFP response vs DMSO was 99.3% (inactive) in experiment [15], 97.5% in experiment [15] (setting [20]), 99.2% in experiment [15] (setting [21]) and 102% (inactive) in experiment [17]. In addition, the figures for the GFP response relative to DMSO in [16], in experiment [16] (setting [22]) and in experiment [16] (setting [23]) were 102% (inactive), 102% and 103%, respectively. Moreover, the GFP response, % of DMSO was 101% (inactive) in experiment [18], 104% (inactive) in [19], 103% in experiment [19] (setting [20]) and 105% in experiment [19] (setting [21]). This molecule also had a double positive events in [1] of 68.3%. In addition, the vesicle binding response in experiment [1] is 118% (inactive). Further, the inhibition in [2] was 10.3% (inactive); in [5] it was 0.25% (inactive); in [8], 0.8% (inactive); in [9], -1.4% (inactive); in [10], -6.6% (inactive); in [12], 21% (inactive). Moreover, the superoxide response (% of plate) in experiment [3] is 97.5% (inactive). Further, the aptamer binding inhibition in experiment [4] is 1% (inactive). In addition, the response in experiment [14] was 4.26% (inactive); in experiment [6], -1.14% (inactive). The binding (% of control) in experiment [7] is 110% (inactive). In addition, in experiment [11], the efflux inhibition (fraction of control) was -0.17 (inactive). Besides, the differentiation response in [13] is 3.28% (inactive).
As for `CCCCn1c(=O)c(C(=O)Nc2ccsc2C(=O)OC)c(O)c2ccccc21`, the GFP response vs DMSO in [15] is 101% (inactive); in experiment [15] (setting [20]), 94.9%; in [15] (setting [21]), 100%; in [17], 101% (inactive). The GFP response relative to DMSO in [16] was 94.4% (inactive); in [16] (setting [22]), 95.9%; in experiment [16] (setting [23]), 94.1%. The GFP response, % of DMSO in experiment [18] was 102% (inactive); in [19], 95.9% (inactive); in [19] (setting [20]) it was 93.8%; in experiment [19] (setting [21]), 95.6%.
`O=C1CSC2N1CCNC21CCCCC1` (stereo not given): in experiment [1], the double positive events was determined as 64.1%. Moreover, in experiment [1], the vesicle binding response is 191% (inactive). The inhibition in experiment [2] was -31.6% (inactive); in experiment [5] it was 4.77% (inactive); in experiment [8], -1% (inactive); in [9], 1% (inactive); in [10], -3.4% (inactive); in experiment [12], 42% (inactive). Further, the aptamer binding inhibition in [4] was 0% (inactive). Further, the response in experiment [14] was 2.41% (inactive); in [6] it was 2.26% (inactive). In [7], the binding (% of control) was 112% (inactive). In addition, in experiment [11], the efflux inhibition (fraction of control) is 1.11 (active). Further, in [13], the differentiation response is 28.6% (inactive).
